Rtt109 Vps75 = inhibitors of C. albicans Rtt109/Vps75 HAT, primary screen, biochemical, ThioGlo CoA-SH fluorescence, plate reader | Histone acetyltransferase RTT109 (Candida albicans (strain SC5314 / ATCC MYA-2876)), … | purified Rtt109/Vps75, 4 h | inhibition, % at 34.9 µM | hit rate 0.16% among 330,000 | AID 540336, 2011;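 active means inhibition of at least 50% in every replicate; inconclusive means best replicate reaches 50% inhibition but some replicates fall short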
DYRK1A inh = rat Dyrk1A kinase inhibitors, primary screen, biochemical, single point, plate reader; hit rate 0.43% among 310,000; inhibition, % at 12.5 µM; Dual specificity tyrosine-phosphorylation-regulated kinase 1A (Rattus norvegicus), Q63470; AID 504441, 2011; ADP-Glo luminescence, NFATc1 peptide; in the data active means inhibition above about 50%
SMARCA2 act = SMARCA2 (BRM) function activators, primary screen, cell-based, luminescence, high throughput; MG213 cells, MMTV-luciferase reporter, dexamethasone, overnight; activation, % at 9.1 µM; hit rate 1% among 370,000; in the data active means activation above about 7.8%
dFosB act = activators of delta FosB homodimer, primary screen, biochemical, fluorescence polarization, TAMRA-CDK5 oligo, single point; Protein FosB (Mus musculus), P13346; purified delta FosB; percent of positive-control signal above neutral wells; activation, % at 25 µM; hit rate 0.99% among 340,000;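 active means mean activation above about 17%, with every replicate also reaching it, limit read from the data, passing the limit was not always enough; inconclusive means only one of the two conditions met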
esBAF inh = Bmi1 luciferase reporter increase in mESCs, primary screen, esBAF inhibitor project, mouse ES cells, Bmi1 luciferase knock-in, single point | AID 602393, 2012 | hit rate 2% among 350,000 | 24 h; 100% = twice the neutral-well signal | reporter increase, % at 12.5 µM; in the data active means activation above about 40%; inconclusive means no clear call, values can overlap the other calls;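 further: a rise in the Bmi1 reporter signal indicates esBAF inhibition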
CDK5 inh = inhibitors of human CDK5/p35 kinase, primary screen, biochemical, single concentration; Recombinant CDK5/p35, ADP-Glo luminescence, 60 min; inhibition, % at 10 µM; hit rate 0.01% among 330,000;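 active means highest replicate inhibition of at least 50% and at least 75% of replicates reaching 50%; inconclusive means only one of the two criteria met; inactive means both criteria failed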
Target sequence (Q00535 whole entry, looked up): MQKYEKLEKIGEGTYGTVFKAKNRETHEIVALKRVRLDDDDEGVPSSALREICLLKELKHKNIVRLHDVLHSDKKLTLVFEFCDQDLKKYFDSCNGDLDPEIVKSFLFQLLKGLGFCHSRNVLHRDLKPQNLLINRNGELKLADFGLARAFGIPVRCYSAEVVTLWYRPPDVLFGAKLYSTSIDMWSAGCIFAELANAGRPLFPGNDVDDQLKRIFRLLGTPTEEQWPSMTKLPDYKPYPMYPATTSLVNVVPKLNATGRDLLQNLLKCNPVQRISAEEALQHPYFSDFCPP
Target sequence (Q15078 whole entry, looked up): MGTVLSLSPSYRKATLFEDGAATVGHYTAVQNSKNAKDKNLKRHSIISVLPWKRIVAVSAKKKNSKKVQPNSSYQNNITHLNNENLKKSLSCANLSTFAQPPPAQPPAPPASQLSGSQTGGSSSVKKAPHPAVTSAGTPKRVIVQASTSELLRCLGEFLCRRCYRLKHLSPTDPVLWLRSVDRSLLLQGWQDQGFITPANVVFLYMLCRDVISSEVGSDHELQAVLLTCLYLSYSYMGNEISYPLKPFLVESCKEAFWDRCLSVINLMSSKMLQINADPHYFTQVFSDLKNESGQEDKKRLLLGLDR
Dyrk1A artifact = ADP-Glo luciferase interference without Dyrk1A, dose response, artefact control for Dyrk1A inhibitor project, biochemical, luminescence, cherry-pick, set 02. AC50, µM (titrated, usually from 12 µM). 1,300 tested, under 10 active. shares compounds with DYRK1A inh. ADP-Glo luciferase artifact assay, no Dyrk1A;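 active means fitted half-maximal dose AC50 no more than ten times the top valid tested dose, with luminescence dropping as dose rises; inconclusive means poor fit, or flat fit with 30 to 70% inhibition; inactive means the rest, signal increases included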
Each line names hits and unclear results; the compound was inactive in the other large screens (follow-up assays come after a bar, where shown). Shown are actives, neighbours in structure and some others; about 3.2% of the full set was active somewhere.

CC(=O)Nc1ccc(SCc2ncc(-c3ccccc3)o2)cc1	DYRK1A inh 64, esBAF inh 55 | Dyrk1A artifact inactive
COc1cc(/C=C2\SC(N)=NC2=O)cc(Cl)c1O	DYRK1A inh 61 | Dyrk1A artifact inactive
C[C@@H](NC(=O)C[C@H]1C[C@@H]2c3cc(NC(=O)CN(C)C)ccc3O[C@@H]2[C@@H](CO)O1)c1ccccc1	none (no result: Rtt109 Vps75, DYRK1A inh, SMARCA2 act, dFosB act, CDK5 inh)
O=C(O)c1cc2ccccc2c2cc(Br)ccc12	DYRK1A inh 69 | Dyrk1A artifact inactive
COc1ccc2c(c1)CCc1cn3nc(C)cc3nc1-2	DYRK1A inh 81 | Dyrk1A artifact inactive
CC(C)NC(=O)CC(=O)N/N=C/c1c(F)cccc1Cl	none
O=C(CSc1nnc(-c2ccc(Br)cc2)o1)Nc1cccc(C(=O)O)c1	none
COc1ccc(C(=O)Nc2nc3c(s2)Cc2cc(OC)ccc2-3)cc1	none
CC(=C/c1ccccc1)/C=N/NC(=O)c1cccs1	none (no result: Rtt109 Vps75, DYRK1A inh, dFosB act, esBAF inh, CDK5 inh)
COc1ccc(S(=O)(=O)N(C)C[C@H]2Oc3ccc(NS(C)(=O)=O)cc3CC(=O)N([C@@H](C)CO)C[C@@H]2C)cc1	none (no result: Rtt109 Vps75, DYRK1A inh, SMARCA2 act, dFosB act, CDK5 inh)
Nc1cc2c(cc1[N+](=O)[O-])-c1ccccc1C2=NO	DYRK1A inh 80, dFosB act inconclusive (no result: esBAF inh) | Dyrk1A artifact inactive
Cc1cc(NC(=O)COC(=O)c2oc3c(ccc4ccccc43)c2C)no1	none
COc1cc(/C=C2/C(=N)N3C(SC)=NSC3=NC2=O)ccc1OC(=O)c1ccco1	DYRK1A inh 58, esBAF inh 46 | Dyrk1A artifact inactive
Oc1ccc(/C=N/n2c(COc3ccccc3)n[nH]c2=S)c(O)c1	DYRK1A inh 67 | Dyrk1A artifact inactive
Cc1ccc2oc(=O)c3cnn(CC(=O)NC4CCCCC4C)c3c2c1 (configuration not stated)	DYRK1A inh 61 | Dyrk1A artifact inactive
Cc1ccc(-c2noc(C3CCCN(C(=O)c4cccc([N+](=O)[O-])c4)C3)n2)o1 (configuration not stated)	none
Nc1nc(Nc2cccc(F)c2)nc2ccccc12	DYRK1A inh 74, esBAF inh inconclusive | Dyrk1A artifact inactive
C[C@@H]1CN([C@@H](C)CO)S(=O)(=O)c2ccc(-c3cccc(C#N)c3)cc2O[C@@H]1CN(C)C(=O)C1CC1	none (no result: Rtt109 Vps75, DYRK1A inh, SMARCA2 act, dFosB act, CDK5 inh)
COc1cc(/C=N/N2C(=O)CSC2=S)ccc1O	DYRK1A inh 52 | Dyrk1A artifact inactive
CC(NC(=O)CCc1nnc(Cc2cccc(C(F)(F)F)c2)o1)C1CC1 (configuration not stated)	none
O=C(Nc1ccccc1)C1CC2CCC1C2 (configuration not stated)	none
COc1ccc(Br)c(C(=O)OCc2cc(=O)oc3cc(C)ccc23)c1	none
CCc1cc(-c2[nH]ncc2-c2ccc3c(c2)OCO3)c(O)cc1O	DYRK1A inh 52 | Dyrk1A artifact inactive
O=C(Nc1cccc([N+](=O)[O-])c1)c1ccccc1	none
O=C(Nc1ccc(CN2CCOCC2)cc1)c1cc2ccccc2o1	none
COc1ccc(-c2[nH]ncc2-c2ccc3c(c2)OCCO3)c(O)c1	DYRK1A inh 60 (no result: esBAF inh) | Dyrk1A artifact inactive
CC(=O)Nc1cncc(-c2cnn(CC(C)C)c2)n1	none (no result: Rtt109 Vps75, DYRK1A inh, dFosB act, CDK5 inh)
CCOC(=O)C(Cc1ccc(O)cc1)NC(=O)CCc1c[nH]c2ccccc12 (configuration not stated)	DYRK1A inh 51 | Dyrk1A artifact inactive
COc1cccc(Nc2ncnc3sc(C)cc23)c1	DYRK1A inh 77, esBAF inh 66 | Dyrk1A artifact inactive
COc1cc(NC(=O)C/C(C)=N/NC(=O)c2ccccn2)c(OC)cc1Cl	none
Cc1cccc(C(C)n2nnc3ccccc32)c1O (configuration not stated)	DYRK1A inh 57 | Dyrk1A artifact inactive
N#CC1=C(SCC(=O)NCc2ccccc2)NC(=O)CC1c1ccco1 (configuration not stated)	none
Oc1ccc(-c2csc(-c3ccccc3)n2)cc1O	DYRK1A inh 55, esBAF inh 60 | Dyrk1A artifact inactive
Cc1c(/C=N/n2cnnc2)c2ccccc2n1CCOc1ccc(Cl)cc1	none
CSC1=NSC2=NC(=O)/C(=C/c3coc4ccc(O)cc4c3=O)C(=N)N12	DYRK1A inh 87 | Dyrk1A artifact inactive
COc1ccc(OC)c(C=NN=Cc2cc(OC)ccc2OC)c1	none (no result: Rtt109 Vps75, DYRK1A inh, dFosB act, CDK5 inh)
C[C@@H]1CN([C@@H](C)CO)C(=O)Cc2cc(NC(=O)NC3CCCCC3)ccc2O[C@H]1CN(C)C(=O)Nc1cccc2ccccc12	none (no result: Rtt109 Vps75, DYRK1A inh, SMARCA2 act, dFosB act, CDK5 inh)
COc1ccc(N2Nc3n[nH]c(N)c3N2)cc1	DYRK1A inh 61 | Dyrk1A artifact inactive
CCOC(=O)C1=C(C)OC(N)=C(C#N)C1c1cc2c(cc1Br)OCO2 (configuration not stated)	DYRK1A inh 54 | Dyrk1A artifact inactive
C[C@@H]1C=C(C(=O)NCc2nc3ccccc3[nH]2)O[C@H](OCCCCO)C1	DYRK1A inh 51 | Dyrk1A artifact inactive
COc1ccc(NC(=O)N[C@@H]2CC[C@@H](CCn3cc(-c4ccccc4F)nn3)O[C@H]2CO)cc1	none (no result: Rtt109 Vps75, DYRK1A inh, SMARCA2 act, dFosB act, CDK5 inh)
O=c1[nH]cnc2c1sc1nc3c(c(-c4ccc(Cl)cc4)c12)CCC3	none
Oc1c(Cl)c(Cl)c2ncccc2c1Cl	DYRK1A inh 55 | Dyrk1A artifact inactive
O=C(NNC(=O)c1cc(Cl)ccc1O)c1ccc(NS(=O)(=O)c2cccs2)cc1	none
O=[N+]([O-])c1cc([N+](=O)[O-])c2oc(-c3ccccc3)c(Br)c2c1O	DYRK1A inh 76 (no result: SMARCA2 act) | Dyrk1A artifact inactive
O=C(C[C@@H]1C[C@H]2c3cc(NC(=O)C4CCOCC4)ccc3O[C@H]2[C@H](CO)O1)NCc1ccccc1F	none (no result: Rtt109 Vps75, DYRK1A inh, SMARCA2 act, dFosB act, CDK5 inh)
COc1ccc2c(Cl)c(C(N)=O)sc2c1	DYRK1A inh 84 (no result: esBAF inh) | Dyrk1A artifact inactive
C[C@H]1CN([C@@H](C)CO)S(=O)(=O)c2ccc(C3=CCCCC3)cc2O[C@@H]1CN(C)C(=O)c1ccc(F)cc1	none (no result: Rtt109 Vps75, DYRK1A inh, SMARCA2 act, dFosB act, CDK5 inh)
C[C@@H]1CN([C@@H](C)CO)S(=O)(=O)c2ccc(C#CC3CC3)cc2O[C@H]1CN(C)C(=O)c1ccncc1	none (no result: Rtt109 Vps75, DYRK1A inh, SMARCA2 act, dFosB act, CDK5 inh)
Cc1cccc(NNC(=O)C(=O)NNc2cccc(C)c2)c1	none (no result: esBAF inh)
COc1ccc2c(Cl)c(C(=O)N/N=C/c3cccnc3)sc2c1	DYRK1A inh 64 | Dyrk1A artifact inactive
COC(=O)c1cc2c(s1)-c1ccccc1CC2	none

Source: PubChem (several laboratories)
